The record followed here is a collection of fitness landscapes (doi:10.1126/science.1257360).

In all, about 140,000 sequences were measured (“enrichment ratio after two sorts for PhoP signalling”: median about 0, highest 2% from about 11 on). For the sample, the highest values were picked, then their nearest neighbours and some sequences at random.

To fix the notation:
B1: PhoQ; a variant is named by its letters at X, in order, P23837 (parent)
chain: MKKLLRLFFPLSLRVRFLLATAAVVLVLSLAYGMVALIGYSVSFDKTTFRLLRGESNLFYTLAKWENNKLHVELPENIDKQSPTMTLIYDENGQLLWAQRDVPWLMKMIQPDWLKSNGFHEIEADVNDTSLLLSGDHSIQQQLQEVREDDDDAEMTHSVAVNVYPATSRMPKLTIVVVDTIPVELKSSYMVWSWFIYVLSANLLLVIPLLWVAAWWSLRPIEALAKEVRELEEHNRELLNPATTRELTSLVRNLNRLLKSERERYDKYRTTLTDLTHSLKTPLXXLQXXLRSLRSEKMSVSDAEPVMLEQISRISQQIGYYLHRASMRGGTLLSRELHPVAPLLDNLTSALNKVYQRKGVNISLDISPEISFVGEQNDFVEVMGNVLDNACKYCLEFVEISARQTDEHLYIVVEDDGPGIPLSKREVIFDRGQRVDTLRPGQGVGLAVAREITEQYEGKIVAGESMLGGARMEVIFGRQHSAPKDE

The test covers variants of B1. Nature of the test: enrichment ratio after two sorts for PhoP signalling (ratio (wild type AVST 3.29)); higher = more functional. To be noted: with PhoP (E. coli).
For the variant FYPG, the enrichment ratio was at most 0.25.
The value for EFYK was at most 0.25; that for IDSN was at most 0.25; that for GCLV was 14.5.
For ANLV the value was 14.1; for AYLV, 3.08.
As for AHLV, the enrichment ratio amounted to 1.12.
For AILV the value was 5.12; for VCLV, 13.
The value for QCLV was 1.13; that for MKLV was 9.89.
The value for VYLV was at most 0.25.
Turning to AKLV, the enrichment ratio came out at 16.2.
For KCLV the value was at most 0.25.
The value for VFLV was at most 0.25; that for RCEW was at most 0.25; that for VEQN was at most 0.25.
For PFRI the value was at most 0.25.
For SNAR, the enrichment ratio is at most 0.25.
For LYVG the value was at most 0.25; for WLGW, at most 0.25.
The value for KALV was at most 0.25; that for SNLV was 15.8.
Consider IFLV, for which the enrichment ratio was at most 0.25.
The value for TKLV was 23.3.
For the variant KKLV, the enrichment ratio was at most 0.25.
In the case of YALV, the enrichment ratio came out at 11.1.
For IILV the value was 1.58; for HKLV, 0.341; for AALV, 12.9.
The value for SRLV was 0.905; that for TPLV was at most 0.25; that for ICLV was 18.8.
The value for EKVF was at most 0.25.
As for HDKH, the enrichment ratio is at most 0.25.
The value for VLRH was at most 0.25; that for RKNR was at most 0.25; that for SYSF was at most 0.25.
The value for DGQH was at most 0.25; that for YPAE was at most 0.25.
The value for NFWK was at most 0.25.
MMNV: the enrichment ratio was at most 0.25.
The value for GNLV was 11.9; that for GSHK was at most 0.25; that for IALV was 13.1.
For IPLV the value was at most 0.25.
The value for WILV was at most 0.25.
Turning to NALV, the enrichment ratio was at most 0.25.
For GILV the value was 10.9; for LNLV, at most 0.25.
The value for GSLV was 17.9; that for QWMF was at most 0.25; that for VRHG was at most 0.25.
Regarding GYNH, the enrichment ratio was at most 0.25.
The value for TDKY was at most 0.25.
The value for TGYH was 1.03; that for IQEV was at most 0.25; that for PSYQ was 1.11.
The value for AITS was 9.53.
Turning to ACTH, the enrichment ratio amounted to 2.87.
As for AMWI, the enrichment ratio was at most 0.25.
For ACNH the value was at most 0.25.
For NMVW the value was at most 0.25; for AMVW, 11.8.
For PWHD the value was at most 0.25; for VLVW, at most 0.25.
Take AMTS: the enrichment ratio was 13.9.
In the case of AWHD, the enrichment ratio came to 24.7.
The value for ACGH was 13.6; that for LWHD was at most 0.25; that for SCPW was at most 0.25.
The value for KEAN was at most 0.25; that for YKMT was 0.253.
For GVMF the value was 2.88; for MYDC, at most 0.25; for VHEE, at most 0.25.
MGNK: the enrichment ratio is at most 0.25.
For EGFI the value was at most 0.25; for EGVD, at most 0.25.
The value for QFHL was at most 0.25; that for WTPV was at most 0.25; that for FCGM was at most 0.25.
The value for WFML was at most 0.25.
As to GWCM, the enrichment ratio is at most 0.25.
As to QTWG, the enrichment ratio was at most 0.25.
Turning to AKTD, the enrichment ratio was at most 0.25.
Regarding AIGH, the enrichment ratio came out at 2.15.
For AMGD the value was 11.5; for AMGH, 51.
The value for AMYD was at most 0.25; that for AMTD was at most 0.25; that for AIFC was at most 0.25.
For KKTI the value was at most 0.25; for AITC, 19; for AKTI, 23.6.
On to AMTH, for which the enrichment ratio is 0.411.
The value for KKTC was at most 0.25; that for DKAP was at most 0.25.
The value for KDMR was at most 0.25; that for TRNK was at most 0.25; that for HVKY was at most 0.25.
For PFRW the value was at most 0.25; for KMGT, at most 0.25.
In the case of QKFN, the enrichment ratio is at most 0.25.
The value for RPYD was at most 0.25; that for NMTI was at most 0.25.
For AKTK the value was at most 0.25; for AKFC, at most 0.25; for NMVQ, at most 0.25.
For AMIM the value was 29.3.
On to AKTC, for which the enrichment ratio is 30.2.
For AMVQ the value was 13.1.
The value for AMVA was at most 0.25; that for AMTI was 11.6; that for AMWM was at most 0.25.
The value for AMPM was at most 0.25; that for AITI was 10.7; that for DMSC was at most 0.25.
KPPG: the enrichment ratio is at most 0.25.
For the variant MFQM, the enrichment ratio is at most 0.25.
For IEMM the value was at most 0.25.
The value for MKCV was at most 0.25.
As to WYPM, the enrichment ratio is at most 0.25.
The value for IISF was at most 0.25.
For KMPW the value was at most 0.25; for LYRY, at most 0.25.
For PGVK the value was at most 0.25.
Consider AKAQ, for which the enrichment ratio turned out to be 7.28.
As to AMGQ, the enrichment ratio is 13.7.
For NMGQ the value was at most 0.25; for AMNK, at most 0.25.
Consider NMAQ, for which the enrichment ratio is at most 0.25.
For AMAQ the value was 12.1; for AHGQ, at most 0.25; for AMTC, 20.7.
Regarding AMFC, the enrichment ratio was at most 0.25.
For HQSV the value was at most 0.25; for LFRC, at most 0.25.
Consider PWKY, for which the enrichment ratio was at most 0.25.
The value for DPKV was at most 0.25; that for TIQF was 9.01.
For EQIN the value was at most 0.25; for TGIN, at most 0.25.
With KAIN, the enrichment ratio is at most 0.25.
SQIN: the enrichment ratio turned out to be 12.8.
For the variant SGIN, the enrichment ratio amounted to 11.4.
For SCIN the value was 0.637.
The value for NAIN was at most 0.25.
For SAIN the value was 11.8; for SRIN, at most 0.25; for VAML, 7.99.
KNIR: the enrichment ratio was at most 0.25.
The value for SWRM was at most 0.25.
